Measured values reported in PubChem BioAssay AID2284199 (EPA ToxCast).
The source made the active and inactive calls. How the source made its calls: active means hit-call score of the fitted dose curve at least 0.9, where 1 is the maximum; inactive means score below 0.9.

Molecular target: rat Vesicular Monoamine Transporter (VMAT2), Slc18a2 (gene 25549) (UniProt Q01827)
Assay: ERF_TW_TR_rSLC18A2: Eurofins (ERF) Radioligand Binding LeadHunter Assay for rat Vesicular Monoamine Transporter (VMAT2) Antagonism
Description: ERF_TW_TR_rSLC18A2 is a biochemical, single-readout assay that uses extracted gene-proteins in a cell-free assay. Measurements were taken 0.5 hour after chemical dosing in a 96-well plate. See VMAT2 Rat Vesicular Monoamine Transporter Binding (Antagonist Radioligand) Assay, Panlabs.ERF_TW_TR_rSLC18A2 is an assay component calculated from the ERF_TW_TR_rSLC18A2 assay. It is designed to measure radioligand binding using a type of binding reporter as detected by scintillation counting with radiometry technology.Data from the assay component ERF_TW_TR_rSLC18A2 was analyzed at the assay endpoint, ERF_TW_TR_rSLC18A2, in the positive analysis fitting direction relative to DMSO as the negative control and baseline of activity. Using a type of binding reporter, loss-of-signal activity can be used to understand changes in transporter binding as they relate to gene SLC18A2. To generalize the intended target to other relatable targets, this assay endpoint is annotated to the transporter intended target family, where the subfamily is vesicular transporter.
This assay measures binding of [3H]Dihydrotetrabenazine to sites associated with the vesicular monoamine uptake transporter. […] Membranes are filtered and washed, the filters are then counted to determine [3H]Dihydrotetrabenazine specifically bound. […]

Chain of rat Vesicular Monoamine Transporter (VMAT2), Slc18a2 (gene 25549) (Q01827 whole entry, looked up): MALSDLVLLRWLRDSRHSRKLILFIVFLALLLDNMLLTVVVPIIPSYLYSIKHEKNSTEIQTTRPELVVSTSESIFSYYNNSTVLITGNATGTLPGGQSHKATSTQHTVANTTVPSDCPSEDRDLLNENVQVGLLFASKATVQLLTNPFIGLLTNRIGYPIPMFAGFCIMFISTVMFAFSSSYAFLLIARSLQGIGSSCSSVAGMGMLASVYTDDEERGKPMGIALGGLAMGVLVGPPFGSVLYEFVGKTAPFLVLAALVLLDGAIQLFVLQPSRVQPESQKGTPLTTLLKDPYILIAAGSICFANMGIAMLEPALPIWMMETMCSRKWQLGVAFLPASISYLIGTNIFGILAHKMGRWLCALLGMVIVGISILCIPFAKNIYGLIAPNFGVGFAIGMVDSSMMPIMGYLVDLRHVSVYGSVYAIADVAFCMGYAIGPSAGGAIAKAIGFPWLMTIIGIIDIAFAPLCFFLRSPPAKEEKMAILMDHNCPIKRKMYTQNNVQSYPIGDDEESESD

| Compound | AC50 |
| --- | --- |
| O=C(/C=C/c1ccc(O)cc1)CC(=O)/C=C/c1ccc(O)cc1 | 283 nM (active) |
| COc1cc(CCC(=O)CC(=O)CCc2ccc(O)c(OC)c2)ccc1O | 5000 nM (active) |
